aDG glyco act – alpha-DG glycosylation activation. Pro5-aDG cells, alpha-DG glycosylation AlphaScreen (IIH6); 0% Pro5, 100% B10-LARGE cell signal. activation, % at 10 µM. 360,000 compounds, 0.22% hits;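 active = activation of at least 8% versus controls, or a plate z-score of at least 8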;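 note: Pro5 are CHO cells carrying HIG-tagged alpha-DG that lacks glycosylation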
CRFBP-R2 block – CRF-BP/CRF-R2 complex antagonism | HEK293 CRF-R2/CRF-BP, CRF-induced calcium fluorescence | inhibition, % at 11.8 µM | 350,000 compounds, 0.59% hits | AID 588475;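 active = inhibition of the ligand-induced calcium signal above about 50% at the single tested concentration, limit read from the data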
Cardio protect – myocardial damage modulation in H9c2 cells. 360,000 compounds, 0.63% hits. AID 588492. protection from H2O2 cell death, % at 20 µM. H9c2 cardiomyocytes, H2O2 injury protection, ATPLite, 2 h;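 active = compounds giving at least 50% protection of heart cells from peroxide-induced death in the single-dose screen, raw or plate-pattern-corrected value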;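 note: 0% = DMSO wells with peroxide and 100% = DMSO wells without peroxide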
CRFBP-R2 agonist – CRF-BP/CRF-R2 complex agonism | HEK293 CRF-R2/CRF-BP, calcium dye fluorescence (FLIPR); percent of saturating CRF peptide response | activation, % at 13.2 µM | 350,000 compounds, 0.46% hits | AID 588473;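 active = activation of at least 50%, plus an integration ratio under a set limit after plate pattern correction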;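 note: plate controls were neutral control wells without compound for no effect and CRF at EC100 for full effect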
PfG6PD inh – PfG6PD (Plasmodium falciparum) enzyme inhibition. 350,000 compounds, 0.78% hits. inhibition, % at 20 µM. AID 504690. PfGluPho enzyme, NADPH resazurin-diaphorase fluorescence;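 active = inhibition reaching at least a set limit at 20 µM in the primary screen, cut at about 59% in these data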;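 note: 0% = DMSO wells with substrate and 100% = DMSO wells lacking glucose-6-phosphate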
FAS TE block – FAS thioesterase (human) inhibition; P49327; recombinant FAS-TE, OMFH fluorogenic substrate, fluorescence endpoint; inhibition, % at 15 µM; 360,000 compounds, 0.67% hits;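 active = compounds whose normalised, plate-corrected inhibition of enzyme fluorescence in the single-dose primary screen is 50% or more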;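 note: 0% = DMSO with enzyme and 100% = substrate without enzyme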
* marks the source's active call; other numbers are inactive results; . = no result shown. This is a sample that favours compounds with a hit; in the whole collection about 3.2% have one here.

SMILES	aDG glyco act	CRFBP-R2 block	Cardio protect	CRFBP-R2 agonist	PfG6PD inh	FAS TE block
O=C1CSC(=Nc2ccc(Cl)cc2)N1	0	4	-1	1	0	-6
CCN(CC)C(=O)CSc1ncnc2c1nnn2-c1ccc(OC)cc1	0	84*	-6	1	-11	2
C[C@@H](NC(=O)/C(C#N)=C/c1ccc(O)c(O)c1)c1ccccc1	0	-84	62*	2	-25	-1
CCOc1ccc(OCc2ccc(C(=O)N/N=C(\C)c3ccccn3)cc2)cc1	0	-13	35	3	-18	1
Cc1c(-c2ccccc2)oc2c(C(=O)N3CCN(c4ccccc4F)CC3)cccc2c1=O	0	-83	34	8	-3	19
CCC(=O)Nc1cccc(-n2nnnc2SCC(=O)N2CCCCC2)c1	0	-164	-11	89*	-15	7
COc1ccc(CCNC(=O)C(=O)NCC2OCCN2S(=O)(=O)c2ccc(OC)cc2)cc1 (stereo unspecified)	0	64*	14	-7	7	-2
CCOC(=O)C1CCCCN1Cc1ccc(OC)c(OC)c1 (stereo unspecified)	0	-6	-4	-2	-21	-7
N#CC1=C(N)SC(N)=C(C#N)C1CCc1ccccc1	0	-41	-10	103*	-29	-121
Cc1ccc(-n2c(O)c(C=Nc3ccccc3-c3n[nH]c(=S)[nH]c3=O)c3ccccc3c2=O)c(C)c1	-1	53*	-6	-1	35	25
O=C(NCCc1ccc(Cl)cc1)c1cccc(NC2=NC3CS(=O)(=O)CC3S2)c1 (stereo unspecified)	6	5	5	0	9	-8
Cc1cccc(C)c1-n1cccc1/C=C1/C(=N)N2C(=NC1=O)SN=C2S(C)(=O)=O	0	59*	-12	-1	-6	9
Cc1ccc(OCC2Cn3c(nc4c3c(=O)[nH]c(=O)n4C)O2)cc1C (stereo unspecified)	0	-46	3	2	12	-4
CN(CC(=O)Nc1ccccc1Br)C(=O)Cn1[nH]c(=O)c2ccccc2c1=O	0	-2	83*	0	2	-5
O=C(CNC(=O)c1ccc(Br)cc1)NCC(=O)OCC(=O)c1ccc(F)cc1	0	3	2	-1	14	-4
Cc1nc2ccccc2c2oc(C(=O)NC3CC3)cc12	0	-21	16	3	20	-4
COc1cccc(Nc2nc3ccccc3n3nnnc23)c1	0	-36	68*	0	-5	13
Cc1nc(CNS(=O)(=O)c2ccc3ccccc3c2)cs1	0	65*	-15	-2	16	-2
Cc1cccc(C(=O)NC(=S)NNC(=O)c2ccccc2Cl)c1	0	-2	25	152*	27	-6
O=C(NCc1ccc(F)cc1)c1cccc2c1C(=O)c1ccc(N3CCC(Cc4ccccc4)CC3)cc1S2(=O)=O	1	-51	-1	126*	5	-138
CC(C)CCOP(=O)(c1ccc(N(C)C)cc1)C(Nc1ccccc1)c1ccc(N(C)C)cc1 (stereo unspecified)	0	111*	2	8	1	18
CCCN(CC(=O)Nc1ccc(F)c(F)c1F)C(=O)CCc1nc2ccccc2c(=O)[nH]1	0	-4	68*	-1	-16	0
CCOc1ccc(C(=O)c2cccs2)cc1	0	51*	-13	-1	10	1
CC1(Cc2cc(Cl)ccc2C(F)(F)F)C(=O)Nc2c(Cl)cccc21 (stereo unspecified)	0	.	-15	.	.	20
O=C(CCc1c[nH]c2ccccc12)N1CCN(S(=O)(=O)c2ccc(F)cc2)CC1	0	4	-2	0	5	2
SMILES	aDG glyco act	CRFBP-R2 block	Cardio protect	CRFBP-R2 agonist	PfG6PD inh	FAS TE block
CC(=O)Nc1nc2n(n1)C(c1ccc(F)cc1)C=C(c1ccccc1)N2 (stereo unspecified)	1	-6	27	75*	12	-4
CCCCn1c(N)c(N(CC)C(=O)c2c(C)noc2C)c(=O)[nH]c1=O	0	-5	2	1	-11	0
O=C(COC(=O)c1cnccn1)c1cccc([N+](=O)[O-])c1	0	-11	2	-1	-21	-1
Cc1cc(C)n2nc(/C(C#N)=C/c3ccccc3)c(C#N)c2n1	0	99*	34	2	-5	15
COc1ccc(N2C(=O)c3cccc4cccc(c34)C2=O)cc1	0	-89	-4	85*	11	-5
COC1=CC(=O)C(C2CC(=O)c3c(O)cc(O)cc3O2)=CC1=O (stereo unspecified)	0	0	-10	-1	124*	-8
N#Cc1c(-c2ccccc2)nc(SCC(=O)Nc2ccc(OC(F)(F)Cl)cc2)[nH]c1=O	0	36	2	-2	-25	37
COc1ccc(OC)c(N)c1	0	29	1	-2	62*	-15
CCOC(=O)c1[nH]c2ccc(OCC)cc2c1CCCN1C(=O)c2ccccc2C1=O	0	-41	4	3	2	19
Cc1ccc(Cn2c(=O)sc3ccccc3c2=O)cc1	0	3	6	-2	-5	36
O[C@@H]1CN(Cc2ccc(-n3cccn3)cc2)CC[C@H]1N1CCN(c2ccccc2F)CC1	2	-13	-15	-2	-8	-5
CCc1ccc(S(=O)(=O)/N=C2\C=C(NS(=O)(=O)c3ccccc3)C(=O)c3ccccc32)cc1	1	27	-5	-3	24	-2
Cc1c(NS(=O)(=O)c2ccc(Br)cc2)c(=O)n(-c2ccccc2)n1C	0	13	-5	-3	13	0
CC1(C)CC(=O)C=C(c2ccc(COC(=O)c3ccc(-c4ccccc4)cc3)cc2)C1=O	0	-11	-9	2	19	31
CC(NC(=O)COC(=O)CNS(=O)(=O)/C=C/c1ccccc1)c1ccccc1 (stereo unspecified)	0	-2	-4	-1	-2	-7
Oc1ccc(C2=CSC3=NCCN23)cc1O	0	5	16	-1	25	-18
CCOC(=O)c1cnc(-n2nc(C)cc2C)nc1NCCc1ccccc1	3	14	61*	-1	23	6
CCOC(=O)C1CCN(C(=O)c2c(C)oc3c2C(=O)c2ccccc2C3=O)CC1	4.3*	-9	-28	1	31	-6
O=C(N/N=C/c1sc2ccccc2c1O)c1ccccc1	1	-18	29	15	5	-11
Cc1ccc(S(=O)(=O)N(C)C[C@@H]2OCc3ccccc3-c3c(n(C)c4ccccc34)C(=O)N([C@H](C)CO)C[C@@H]2C)cc1	0	-31	-16	0	25	29
c1ccc(Nc2nc3ccccc3n3nnnc23)cc1	0	-43	28	13	-1	-4
O=C1c2cccnc2Oc2ccc(Cl)cc2N1Cc1ccc(F)cc1	0	-9	63*	0	-5	30
O=C(CNc1cccc2ccccc12)N/N=C/c1ccc([N+](=O)[O-])o1	8.2*	5	-1	0	17	14

Screens from PubChem BioAssay.
